# Screening data deposited in PubChem by The Scripps Research Institute Molecular Screening Center.
# In the library only some 2.6% were active in any assay of this set; here they are far more common.
# FID counter = compounds displacing fluorescent DNA intercalator, primary screen, artefact control for HCV NS3 helicase inhibitor project, biochemical, FID fluorescence; DNA fluorescent intercalator displacement; actives 0.17% (n = 290,000); AID 1845, 2009; inhibition, % at 7.9 µM; in the data active = inhibition above about 37%;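 also: 0% = vehicle and 100% = reference compound; higher means more ethidium bromide displaced from hairpin DNA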
# KLF5 inhibitor = KLF5 expression inhibitors, primary screen, DLD-1 cells, luminescence | DLD-1 KLF5 promoter-luciferase reporter | actives 0.23% (n = 290,000) | inhibition, % at 5 µM;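 active = inhibition above a per-plate limit of that plate's mean compound inhibition plus 3 SD, cut at about 60% in these data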;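 also: 0% = DMSO wells and 100% = LY294002 at 200 µM; higher means less KLF5 promoter-driven luciferase light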
# Ba/F3 V617F tox = reduced viability of JAK2V617F-dependent Ba/F3 cells, primary screen, JAK2V617F inhibitor project, cell-based, Ba/F3 EpoR-JAK2V617F, luminescence. ATP luminescence. inhibition, % at 5.6 µM. actives 1.1% (n = 220,000). AID 1446, 2008;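 active = inhibition above the campaign mean plus 3 SD over all tested compounds, cut at about 24% in these data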;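 also: cytokine-independent growth of Ba/F3 cells driven by EpoR plus mutant JAK2; 0% = DMSO-treated cells and 100% = JAK inhibitor I control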
# GPR7 antagonist = GPR7 receptor antagonists, primary screen, cell-based, fluorescence, single concentration. Neuropeptides B/W receptor type 1 (Homo sapiens), P48145. GPR7-expressing cells, fluorescence antagonist assay. inhibition, % at 4.4 µM. actives 1.1% (n = 290,000); in the data active = inhibition above about 16%, passing the limit was not always enough;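 also: cells stimulated with the agonist NPW; 0% = agonist with vehicle and 100% = vehicle without agonist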
# Target sequence (P48145 whole entry, looked up): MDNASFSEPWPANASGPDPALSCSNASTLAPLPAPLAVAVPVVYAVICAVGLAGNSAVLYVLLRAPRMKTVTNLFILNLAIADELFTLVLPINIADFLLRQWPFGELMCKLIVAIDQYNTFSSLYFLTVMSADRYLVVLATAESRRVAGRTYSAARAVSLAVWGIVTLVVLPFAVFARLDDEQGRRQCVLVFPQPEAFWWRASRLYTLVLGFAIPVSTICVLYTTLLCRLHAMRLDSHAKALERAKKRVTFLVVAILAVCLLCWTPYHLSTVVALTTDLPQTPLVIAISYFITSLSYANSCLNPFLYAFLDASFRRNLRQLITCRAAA
# BaF3 tox = parental Ba/F3 cell viability inhibition, counter-screen for JAK2V617F inhibitor project, murine pro-B, CellTiter-Glo luminescence; CellTiter-Glo ATP luminescence; actives 1.1% (n = 220,000); inhibition, % at 5.6 µM; AID 1486, 2009;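 active = inhibition above a per-campaign cutoff, the mean inhibition of all tested compounds plus 3 SD, cut at about 27% in these data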;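 also: 0% = DMSO wells and 100% = JAK Inhibitor I control wells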
# IEC-6 tox = cytotoxicity in IEC-6 intestinal epithelial cells, primary screen, cytotoxicity control for KLF5 inhibitor project, cell-based, luminescence | actives 0.78% (n = 290,000) | inhibition, % at 5 µM | AID 1825, 2009 | IEC-6 cytotoxicity, luminescence viability;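 also: 0% = plate median of test compound wells and 100% = cytotoxic reference compound wells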
# GPR7 antag cf = GPR7 receptor antagonists, confirmation, cell-based, fluorescence, single concentration; shares compounds with GPR7 antagonist; GPR7-expressing cells, calcium fluorescence antagonist mode; inhibition, % at 4.4 µM; actives 52% (n = 2,400); AID 1952, 2009; in the data active = inhibition above about 24%;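 also: stimulated with the GPR7 agonist NPW; 0% = agonist plus vehicle and 100% = vehicle alone without agonist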
# MCHR1 antag = MCHR1 antagonists in cells, counter-screen for GPR7 antagonist project, cell-based, fluorescence, human; shares compounds with GPR7 antagonist; MCHR1-expressing cells, fluorescence antagonist assay; inhibition, % at 4.4 µM; actives 62% (n = 2,400); AID 2148, 2009;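 also: 0% = vehicle with agonist and 100% = vehicle without agonist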
# An asterisk follows results filed as active; . = not tested or not shown. Rule as the data show it, unless noted: active = inhibition above about 22%; inactive = the rest.
SMILES,FID counter,KLF5 inhibitor,Ba/F3 V617F tox,GPR7 antagonist,BaF3 tox,IEC-6 tox,GPR7 antag cf,MCHR1 antag
COc1ccccc1/C=C/c1nc2ccccc2c(=O)o1,-7.6,-127.4,.,-3.4,.,6.3,.,.
CCOc1ccccc1-c1cc(C(=O)N/N=C/c2ccc(O)c(OC)c2)c2ccccc2n1,-21.7,-5.0,-0.5,-9.7,7.5,6.7,.,.
CN1CCN(C2=CC3=CC(=C(C#N)C#N)CCC3CC2)CC1 (configuration not stated),-7.2,-5.6,-3.2,58.9*,2.8,-6.5,76.5*,89.9*
O=C(NCCc1c[nH]c2ccccc12)c1ccc2[nH]c(=O)c(=O)[nH]c2c1,-6.7,-22.1,.,40.2*,.,-1.0,-22.8,12.5
CCOc1ccc(S(=O)(=O)N(CC(=O)NCC2CCCO2)c2ccc(F)cc2)cc1 (configuration not stated),-33.9,-11.5,.,-10.2,.,-7.9,.,.
CCOc1ccc(Cl)cc1CNc1nnnn1CC,-7.7,-35.3,.,-15.4,.,-8.7,.,.
CC(C)CN1C(=O)/C(=C/c2cccs2)NC1=S,-4.0,-27.4,-1.3,-7.2,1.5,-1.1,.,.
CCc1cc(=O)oc2c3c(cc(OCC(=O)NCc4ccco4)c12)OC(C)(C)CC3,-26.4,5.4,.,41.2*,.,3.3,14.6,31.6*
CS(=O)(=O)c1ccc(Cl)c(NC(=O)CSc2nncn2-c2ccccc2)c1,-13.7,-0.8,.,-12.8,.,3.1,.,.
CCN(CC)S(=O)(=O)c1ccc(OC)c(NC(=O)C(Cc2ccccc2)N2C(=O)c3ccccc3C2=O)c1 (configuration not stated),-18.3,9.9,-2.0,-3.9,3.3,-5.1,.,.
O=c1cc2c(nn1Cc1ccc(F)cc1)-c1ccccc1CC2,-22.9,-7.5,-4.6,34.8*,7.0,-0.7,0.5,10.9
COc1ccc(C(=O)Nc2ccccc2N2CCN(C(=O)C(C)C)CC2)cc1Cl,-31.6,-21.4,8.0,-5.3,7.8,-0.4,.,.
CC(C)n1c(-c2ccco2)csc1=Nc1cccnc1,-8.6,19.5,4.4,29.6*,5.0,11.9,36.0*,51.7*
Cc1ccc(S(=O)(=O)Nc2ccc(NC(=O)Nc3cccc(C(F)(F)F)c3)cc2)cc1,10.8,7.8,2.3,-14.7,5.3,5.3,.,.
CC(C(=O)N1CCN(Cc2ccc3c(c2)OCO3)CC1)c1ccc([N+](=O)[O-])cc1 (configuration not stated),-5.2,-36.3,0.5,27.2*,10.9,-5.7,26.9*,27.5*
CCOC(=O)c1c(-c2ccc(-c3ccccc3)cc2)csc1NC(=O)CNCCN(C)C,19.4,-10.4,.,33.9*,.,6.1,59.8*,75.0*
O=C(C[n+]1cc(-c2ccc(F)cc2)n2c1CCC2)Nc1nc(-c2ccccc2)cs1,16.2,-32.4,1.9,-1.7,10.1,-0.6,.,.
COc1cccc(CN(C)C(=S)Nc2cccc(C)c2)c1,-1.6,-2.8,-0.8,-8.9,5.1,-6.7,.,.
COc1cccc(NC(=O)CN2C(=O)COc3ccc(S(=O)(=O)N4CCC(C)CC4)cc32)c1,-13.0,1.2,.,23.2*,.,-4.6,-15.3,0.4
CC(C)CCNC(=O)NC(=O)CN1C(=O)NC2(CCCCC2)C1=O,-22.3,-31.8,-5.6,23.8*,-4.1,-3.6,-7.9,-2.2
CCOc1ccccc1-n1c(C)nc2cc(C(=O)O)ccc21,-2.1,11.1,2.6,27.5*,8.1,-6.9,-28.2,2.5
CCOc1ccccc1N1CCN(C(=O)c2cc(-c3cccnc3)nc3c(Cl)cccc23)CC1,-10.9,-8.1,.,-20.1,.,3.2,.,.
CCCC(OC(=O)CN1C(=O)COc2ccccc21)C(=O)NC1CCCC1 (configuration not stated),-4.6,3.9,-1.6,15.3,3.8,-5.4,.,.
O=C1/C(=C\c2cc([N+](=O)[O-])ccc2O)SC(=S)N1Cc1ccc(Cl)cc1,35.1,2.9,.,35.0*,.,-4.8,46.8*,85.8*
COc1ccc2nc(NC(=O)c3ccccc3C(=O)O)sc2c1,-0.8,-19.3,.,2.5,.,1.6,.,.
SMILES,FID counter,KLF5 inhibitor,Ba/F3 V617F tox,GPR7 antagonist,BaF3 tox,IEC-6 tox,GPR7 antag cf,MCHR1 antag
CN(C)c1ccc(N=Nc2ccccc2C(=O)OCC(=O)N(C)C2CCCCC2)cc1,-21.4,-53.5,-2.5,24.7*,5.8,11.3,30.5*,76.1*
COC(=O)c1ccc(NC(=O)C(=O)N2CCN(C(=S)NCCc3ccccc3)CC2)cc1,-17.1,18.2,3.2,21.5*,10.9,1.8,9.9,12.5
CCC(C)(C(=O)NC1CCCC1)N(Cc1ccco1)C(=O)c1ccc2c(c1)OCO2 (configuration not stated),-25.8,-7.9,4.1,30.8*,2.9,-0.3,37.3*,20.0
COc1ccccc1-n1c(SCC(N)=O)nnc1-c1ccc(S(=O)(=O)N2CCCCC2)cc1,-25.7,-1.2,-2.5,38.8*,3.5,3.5,42.2*,16.1
COC(=O)C(NC(=O)c1ccccc1C)(Nc1ncc(S(=O)(=O)c2ccc([N+](=O)[O-])cc2)s1)C(F)(F)F (configuration not stated),-11.9,0.9,0.0,34.5*,5.2,-1.1,41.1*,36.9*
CCCCC(OC(=O)CN1C(=O)COc2ccccc21)C(=O)NC1CCCCC1 (configuration not stated),-38.0,10.5,.,30.8*,.,2.6,38.4*,24.1*
COc1ccc(CN2CCN(CC(O)Cn3c4ccccc4c4ccccc43)CC2)cc1 (configuration not stated),20.6,-21.5,1.5,23.1*,9.1,-11.6,46.7*,67.9*
Clc1ccc2c(NCc3ccco3)ncnc2c1,-1.2,-28.5,-1.3,23.1*,5.1,3.2,6.2,15.7
O=C(Cc1cccs1)N(Cc1ccco1)C1(C(=O)NC2CCCC2)CCCCC1,-31.0,-22.5,-3.0,45.9*,-1.6,-2.6,52.7*,45.2*
Cc1c(O)ccoc1=O,-0.7,0.0,-4.3,21.3*,-4.8,0.8,-0.8,-6.3
CCCC/C(O)=N\S(=O)(=O)c1ccc(N=NN(C)C)cc1,-1.3,-3.6,-2.9,-4.8,-2.2,5.1,.,.
CC(NC(=S)NC1CCCCC1)c1ccc(C(C)(C)C)cc1 (configuration not stated),-27.8,-36.7,.,25.1*,.,3.2,39.9*,60.7*
Cc1ccc(NC(=O)CSCc2c(C)noc2C)cc1C,-3.0,-14.8,0.3,-1.1,4.9,-4.4,.,.
CN(Cc1ccccc1)S(=O)(=O)c1nnc(NC(=O)c2ccc(F)cc2)s1,-9.3,-3.6,.,8.7,.,0.5,.,.
